Inconclusive results are not listed. The source made the active and inactive calls. The calls were made as follows, unless noted: active = hit-call score of the fitted dose curve at least 0.9, where 1 is the maximum; inactive = score below 0.9.

Assay [1] addresses Myc proto-oncogene protein (Homo sapiens) (UniProt P01106). Description: ATG_Myc_CIS: Attagene CIS-FACTORIAL HepG2 Assay for human Myelocytomatosis (Myc) Proto-Oncogene Transcription Factor (AID 2282990). To be noted: HepG2, Attagene cis-reporter transcription factor activity; actives raise or lower the signal. The essentials: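 DMSO-normalised, bidirectionally fitted reporter mRNA signal. HepG2 cells transfected with cis reporter constructs, treated 24 h; transcripts detected by RT-PCR, 6-FAM primer extension and CE.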

A short description of assay [2]: ATG_NF_kB_CIS: Attagene CIS-FACTORIAL HepG2 Assay for human Nuclear Factor Kappa B (NF-kB) (AID 2282991). To be noted: HepG2 Attagene cis-factorial NF-kB reporter mRNA; actives raise or lower the signal. The essentials:
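HepG2 cells transiently transfected with multiplexed cis-element reporter units measuring endogenous transcription factor activity; reporter mRNA read 24 h after dosing by RT-PCR, fluorescent labelling, HpaI digestion and capillary electrophoresis. Bidirectional fit against DMSO baseline.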

A short description of assay [3]: ATG_NRF2_ARE_CIS: Attagene CIS-FACTORIAL HepG2 Assay for human Nuclear Factor Erythroid 2 Related Factor 2 (NFR2) response to Antioxidant Response Elements (ARE) (AID 2282992). To be noted: HepG2 Attagene ARE/NRF2 reporter, transcription factor activity; actives raise or lower the signal. The essentials:
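Using transiently transfected HepG2 cells exposed for 24 h, reporter mRNA levels were determined by RT-PCR with fluorescent primer extension and capillary electrophoresis, analysed for gain or loss of signal against DMSO.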

The nature of assay [4]: BSK_3C_TissueFactor: BioMAP Diversity Plus: 3C Assay for Tissue Factor Biomarker Activity (AID 2282997). To be noted: BioMAP 3C HUVEC, tissue factor biomarker readout; actives raise or lower the signal. The essentials:
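Readout: Tissue Factor ELISA. Cells: human primary umbilical vein endothelium. Time: 24 h after dosing. Analysis: bidirectional fit, DMSO baseline.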

Assay [5] in a line: BSK_3C_VCAM1: BioMAP Diversity Plus: 3C Assay for Vascular cell adhesion molecule 1 (VCAM1) Biomarker Activity (AID 2282999). Conditions: BioMAP 3C HUVEC, VCAM1 ELISA, cytokine-stimulated; actives raise or lower the signal. The essentials: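 Vascular primary endothelium (human umbilical vein) was exposed to chemicals and assayed 24 h later. VCAM-1 levels came from ELISA, with DMSO serving as baseline for bidirectional fitting.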
In general terms: ELISA stands for enzyme-linked immunosorbent assay.

Assay [6] can be described thus: BSK_4H_Eotaxin3: BioMAP Diversity Plus: 4H Assay for Eotaxin 3 Biomarker Activity (AID 2283000).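 As to outcome: CCL26 protein level quantified by ELISA in parallel with SRB cytotoxicity check.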 Conditions: primary human endothelial cells (HUVEC); actives raise or lower the signal. The essentials:
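HUVEC, 24 h post-dose, ELISA for Eotaxin-3/CCL26. Gain or loss of signal fitted bidirectionally vs DMSO baseline.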

For assay [7], the target named is human Peroxisome Proliferator-activated Receptor alpha (PPARa), PPARA (gene 5465) (UniProt Q07869). Description: ATG_PPARa_TRANS: Attagene TRANS-FACTORIAL HepG2 Assay for human Peroxisome Proliferator-activated Receptor alpha (PPARa) (AID 2283001; active = hit-call score of the fitted dose curve at least 0.9, where 1 is the maximum). The essentials: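 Cells (HepG2) are transfected with multiple reporter transcription units, exposed to chemical for 24 h, then total RNA is reverse-transcribed and amplified. Labelled products are quantified by capillary electrophoresis; induction is referenced to DMSO.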
human Peroxisome Proliferator-activated Receptor alpha (PPARa), PPARA (gene 5465), sequence (Q07869 whole entry, looked up): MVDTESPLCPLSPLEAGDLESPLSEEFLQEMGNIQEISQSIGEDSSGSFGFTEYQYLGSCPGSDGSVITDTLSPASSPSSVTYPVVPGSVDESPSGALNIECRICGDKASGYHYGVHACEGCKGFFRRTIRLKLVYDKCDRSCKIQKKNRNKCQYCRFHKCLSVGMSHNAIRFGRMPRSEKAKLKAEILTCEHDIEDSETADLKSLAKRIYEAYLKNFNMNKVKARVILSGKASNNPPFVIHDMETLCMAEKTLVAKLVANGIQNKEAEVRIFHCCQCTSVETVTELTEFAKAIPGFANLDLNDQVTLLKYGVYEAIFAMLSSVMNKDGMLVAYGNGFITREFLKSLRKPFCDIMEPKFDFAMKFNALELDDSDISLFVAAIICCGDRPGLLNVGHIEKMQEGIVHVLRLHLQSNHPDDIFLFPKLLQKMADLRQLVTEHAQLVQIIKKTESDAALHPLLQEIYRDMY

Assay [8] concerns the target human Peroxisome Proliferator-activated Receptor delta (PPARd), PPARD (gene 5467) (UniProt Q03181). Description: ATG_PPARd_TRANS: Attagene TRANS-FACTORIAL HepG2 Assay for human Peroxisome Proliferator-activated Receptor delta (PPARd) (AID 2283002; active = hit-call score of the fitted dose curve at least 0.9, where 1 is the maximum). The essentials: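 Measured quantity: GAL4-UAS reporter transcript induction in HepG2 after 24 h chemical dosing, with NR-Gal4 chimeras supplied by transient transfection. Detection by RT-PCR and capillary electrophoresis; upward fit against DMSO.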

Read-out in assay [9]: Intercellular Adhesion Molecule 1 (ICAM1), ICAM1 (gene 3383)
The assay is described as follows: BSK_3C_ICAM1: BioMAP Diversity Plus: 3C Assay for Intercellular Adhesion Molecule 1 (ICAM1) Biomarker Activity (AID 2283003). To be noted: primary human endothelial cells (HUVEC); actives raise or lower the signal. The essentials:
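ELISA readout of ICAM1 in human umbilical vein endothelial cells in the 3C system, taken 24 h post-dose. Gain or loss of signal versus DMSO was fitted in both directions, with SRB total-protein staining run in parallel.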

A short description of assay [10]: BSK_3C_Proliferation: Cell Proliferation Assessment in the BioMAP Diversity Plus: 3C Assay (AID 2283006).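 As to AC50: potency may reflect either rise or fall in cell number versus DMSO.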 To be noted: primary human endothelial cells (HUVEC). The essentials: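 Proliferation as total protein: sulforhodamine B (0.1%) stain of TCA-fixed subconfluent human umbilical vein endothelial cells, absorbance 560 nm, 48 h after dosing. Activity fitted in both directions against DMSO baseline.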

Assay [11] deals with Peroxisome proliferator-activated receptor gamma (Homo sapiens) (UniProt P37231). Description: ATG_PPARg_TRANS: Attagene TRANS-FACTORIAL HepG2 Assay for human Peroxisome Proliferator-activated Receptor-gamma (PPARg) (AID 2283007; active = hit-call score of the fitted dose curve at least 0.9, where 1 is the maximum). The essentials: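 HepG2 cells transiently transfected with multiplexed GAL4-UAS reporter units and exogenous chimeric NR-Gal4 proteins; reporter mRNA quantified after 24 h compound exposure by RT-PCR, fluorescent labelling, HpaI digestion and capillary electrophoresis; gain-of-signal fitted versus DMSO baseline.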
Peroxisome proliferator-activated receptor gamma (Homo sapiens), sequence (P37231 whole entry, looked up, the tested form may be a part): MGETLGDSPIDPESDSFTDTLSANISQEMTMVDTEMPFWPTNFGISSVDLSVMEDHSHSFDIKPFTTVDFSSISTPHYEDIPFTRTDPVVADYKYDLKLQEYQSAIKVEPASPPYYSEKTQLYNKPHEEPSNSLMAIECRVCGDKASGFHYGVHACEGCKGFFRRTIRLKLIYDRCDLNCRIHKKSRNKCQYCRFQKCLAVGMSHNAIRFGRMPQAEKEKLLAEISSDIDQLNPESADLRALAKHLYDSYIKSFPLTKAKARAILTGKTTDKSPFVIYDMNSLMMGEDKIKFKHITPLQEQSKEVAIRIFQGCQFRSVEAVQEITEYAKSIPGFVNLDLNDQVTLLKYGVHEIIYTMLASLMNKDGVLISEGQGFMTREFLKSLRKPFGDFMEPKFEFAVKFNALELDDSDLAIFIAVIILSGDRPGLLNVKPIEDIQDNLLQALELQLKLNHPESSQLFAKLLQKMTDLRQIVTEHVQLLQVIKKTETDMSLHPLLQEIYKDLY

Assay [12] has as its target Nuclear receptor subfamily 1 group I member 2 (Homo sapiens) (UniProt O75469). Description: ATG_PXR_TRANS: Attagene TRANS-FACTORIAL HepG2 Assay for human Pregnane X Receptor (PXR) (AID 2283008; active = hit-call score of the fitted dose curve at least 0.9, where 1 is the maximum). The essentials:
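Multiplexed TRANS reporter panel in HepG2; this component tracks PXR-Gal4-driven reporter mRNA after 24 h dosing, measured by RT-PCR with capillary electrophoresis fluorescence, fitted against DMSO.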

Assay [13] addresses Retinoic acid receptor RXR-alpha (Homo sapiens) (UniProt P19793). Description: ATG_RXRa_TRANS: Attagene TRANS-FACTORIAL HepG2 Assay for human Retinoid X Receptor alpha (RXRa) (AID 2283012; active = hit-call score of the fitted dose curve at least 0.9, where 1 is the maximum). The essentials:
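TRANS format reporting activity of exogenous RXRa-Gal4 chimera in transiently transfected HepG2, 24 h exposure. Reporter transcripts quantified by RT-PCR with capillary electrophoresis, with gain of signal scored relative to DMSO.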

A short description of assay [14]: ATG_Oct_MLP_CIS: Attagene CIS-FACTORIAL HepG2 Assay for human Octamer-Binding Transcription Factor (Oct) (AID 2282993). To be noted: HepG2 Attagene cis-factorial Oct reporter, mRNA; actives raise or lower the signal. The essentials:
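Transient MRTU transfection of HepG2 → 24 h compound treatment → RNA isolation, reverse transcription, PCR → 6-FAM primer extension, HpaI digest → capillary electrophoresis. Activity fitted both directions against DMSO.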

For assay [15], the target named is Cellular tumor antigen p53 (Homo sapiens) (UniProt P04637). Description: ATG_p53_CIS: Attagene CIS-FACTORIAL HepG2 Assay for human p53 Transcription Factor (AID 2282994). Conditions: HepG2 p53 cis-element reporter, Attagene mRNA; actives raise or lower the signal. The essentials: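 In HepG2 cells, reporter transcription units under cis-regulatory promoters were transiently introduced. Following 24 h treatment, RNA was processed to labelled, digested cDNA fragments read by capillary electrophoresis; fitting was bidirectional versus DMSO.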
Cellular tumor antigen p53 (Homo sapiens), sequence (P04637 whole entry, looked up, the tested form may be a part): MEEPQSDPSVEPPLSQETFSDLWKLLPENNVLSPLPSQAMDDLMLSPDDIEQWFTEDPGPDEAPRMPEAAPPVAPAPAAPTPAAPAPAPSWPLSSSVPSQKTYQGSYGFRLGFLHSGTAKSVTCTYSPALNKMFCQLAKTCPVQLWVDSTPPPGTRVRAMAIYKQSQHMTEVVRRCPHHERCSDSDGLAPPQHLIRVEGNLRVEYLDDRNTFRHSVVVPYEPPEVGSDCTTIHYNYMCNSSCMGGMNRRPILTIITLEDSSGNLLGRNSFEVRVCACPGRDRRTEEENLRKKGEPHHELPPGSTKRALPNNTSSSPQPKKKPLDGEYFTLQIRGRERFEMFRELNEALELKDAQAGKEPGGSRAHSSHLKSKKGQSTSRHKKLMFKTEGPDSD

The target in assay [16] is human RAR-related Orphan Receptor beta (RORb), RORB (gene 6096) (UniProt Q92753). The assay is described as follows: ATG_RORb_TRANS: Attagene TRANS-FACTORIAL HepG2 Assay for human RAR-related Orphan Receptor beta (RORb) (AID 2283010; active = hit-call score of the fitted dose curve at least 0.9, where 1 is the maximum). The essentials:
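Read-out is reporter mRNA induction, quantified by RT-PCR with fluorescent capillary electrophoresis, 24 h post-dose in transiently transfected HepG2 expressing exogenous NR-Gal4 chimera. Activity fitted upward versus DMSO.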

Assay [17] deals with human RAR-related Orphan Receptor gamma (RORg), RORC (gene 6097) (UniProt P51449). The assay is described as follows: ATG_RORg_TRANS: Attagene TRANS-FACTORIAL HepG2 Assay for human RAR-related Orphan Receptor gamma (RORg) (AID 2283011; active = hit-call score of the fitted dose curve at least 0.9, where 1 is the maximum). The essentials: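 Readout: reporter transcript induction (RT-PCR, fluorescent primer extension, capillary electrophoresis) after 24 h compound exposure of transiently transfected HepG2 cells carrying a RORg-Gal4 chimera and GAL4-UAS reporters; DMSO served as baseline, with increasing signal fitted.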
human RAR-related Orphan Receptor gamma (RORg), RORC (gene 6097), sequence (P51449 whole entry, looked up, the tested form may be a part): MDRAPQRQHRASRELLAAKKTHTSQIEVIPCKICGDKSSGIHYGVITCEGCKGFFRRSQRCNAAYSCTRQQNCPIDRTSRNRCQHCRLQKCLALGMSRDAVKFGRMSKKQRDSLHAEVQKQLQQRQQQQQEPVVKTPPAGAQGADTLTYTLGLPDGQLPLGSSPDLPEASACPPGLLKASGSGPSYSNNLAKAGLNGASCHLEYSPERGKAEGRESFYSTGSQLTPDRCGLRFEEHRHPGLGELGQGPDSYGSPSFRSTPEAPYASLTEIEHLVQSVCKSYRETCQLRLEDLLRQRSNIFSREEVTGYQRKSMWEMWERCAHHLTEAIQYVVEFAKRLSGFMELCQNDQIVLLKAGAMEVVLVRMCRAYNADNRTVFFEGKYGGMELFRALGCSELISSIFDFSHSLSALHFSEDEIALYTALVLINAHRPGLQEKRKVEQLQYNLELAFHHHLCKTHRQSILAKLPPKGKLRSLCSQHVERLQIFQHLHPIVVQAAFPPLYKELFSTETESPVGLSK

Assay [18] is described as follows: BSK_3C_uPAR: BioMAP Diversity Plus: 3C Assay for Urokinase-type plasminogen activator receptor (uPAR) Biomarker Activity (AID 2282998). Conditions: BioMAP 3C HUVEC, uPAR biomarker ELISA; actives raise or lower the signal. The essentials: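 ELISA readout of uPAR on human vascular endothelium (umbilical vein primary cells), taken 24 h after chemical dosing. Increases and decreases are both fitted relative to DMSO vehicle.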

human Peroxisome Proliferator-activated Receptor delta (PPARd), PPARD (gene 5467), sequence (Q03181 whole entry, looked up, the tested form may be a part): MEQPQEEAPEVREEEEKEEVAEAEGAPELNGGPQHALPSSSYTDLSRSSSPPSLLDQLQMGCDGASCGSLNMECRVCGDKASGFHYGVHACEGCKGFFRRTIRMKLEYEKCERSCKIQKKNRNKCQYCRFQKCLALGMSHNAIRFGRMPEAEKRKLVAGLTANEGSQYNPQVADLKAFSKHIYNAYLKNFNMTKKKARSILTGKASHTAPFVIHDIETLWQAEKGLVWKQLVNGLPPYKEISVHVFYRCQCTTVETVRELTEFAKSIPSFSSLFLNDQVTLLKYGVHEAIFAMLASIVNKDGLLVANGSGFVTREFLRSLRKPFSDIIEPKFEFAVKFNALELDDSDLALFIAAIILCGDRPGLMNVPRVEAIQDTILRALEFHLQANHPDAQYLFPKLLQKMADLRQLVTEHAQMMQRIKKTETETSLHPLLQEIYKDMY
Nuclear receptor subfamily 1 group I member 2 (Homo sapiens), sequence (O75469 whole entry, looked up, the tested form may be a part): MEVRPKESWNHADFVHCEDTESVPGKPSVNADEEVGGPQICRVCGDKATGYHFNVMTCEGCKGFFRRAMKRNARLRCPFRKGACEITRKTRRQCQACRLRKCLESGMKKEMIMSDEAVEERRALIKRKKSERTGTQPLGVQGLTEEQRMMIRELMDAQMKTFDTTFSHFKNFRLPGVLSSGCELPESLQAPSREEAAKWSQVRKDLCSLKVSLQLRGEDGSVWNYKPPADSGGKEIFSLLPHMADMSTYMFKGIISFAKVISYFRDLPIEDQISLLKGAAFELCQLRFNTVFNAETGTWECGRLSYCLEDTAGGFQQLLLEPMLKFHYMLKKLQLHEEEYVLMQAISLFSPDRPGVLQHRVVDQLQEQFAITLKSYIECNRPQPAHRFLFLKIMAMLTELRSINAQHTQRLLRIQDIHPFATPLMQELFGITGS
Myc proto-oncogene protein (Homo sapiens), sequence (P01106 whole entry, looked up): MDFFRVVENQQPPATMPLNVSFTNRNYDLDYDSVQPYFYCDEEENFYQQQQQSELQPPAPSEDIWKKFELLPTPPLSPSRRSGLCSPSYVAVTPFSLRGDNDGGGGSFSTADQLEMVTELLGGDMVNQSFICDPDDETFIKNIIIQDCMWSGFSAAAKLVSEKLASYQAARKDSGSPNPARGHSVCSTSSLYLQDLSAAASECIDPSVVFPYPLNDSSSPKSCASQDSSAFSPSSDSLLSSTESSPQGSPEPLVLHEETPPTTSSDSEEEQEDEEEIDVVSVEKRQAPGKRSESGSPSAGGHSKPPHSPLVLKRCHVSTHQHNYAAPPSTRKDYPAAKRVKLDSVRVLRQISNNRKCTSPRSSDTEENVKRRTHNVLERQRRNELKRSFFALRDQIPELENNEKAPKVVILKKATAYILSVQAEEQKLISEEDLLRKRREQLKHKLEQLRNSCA
Retinoic acid receptor RXR-alpha (Homo sapiens), sequence (P19793 whole entry, looked up, the tested form may be a part): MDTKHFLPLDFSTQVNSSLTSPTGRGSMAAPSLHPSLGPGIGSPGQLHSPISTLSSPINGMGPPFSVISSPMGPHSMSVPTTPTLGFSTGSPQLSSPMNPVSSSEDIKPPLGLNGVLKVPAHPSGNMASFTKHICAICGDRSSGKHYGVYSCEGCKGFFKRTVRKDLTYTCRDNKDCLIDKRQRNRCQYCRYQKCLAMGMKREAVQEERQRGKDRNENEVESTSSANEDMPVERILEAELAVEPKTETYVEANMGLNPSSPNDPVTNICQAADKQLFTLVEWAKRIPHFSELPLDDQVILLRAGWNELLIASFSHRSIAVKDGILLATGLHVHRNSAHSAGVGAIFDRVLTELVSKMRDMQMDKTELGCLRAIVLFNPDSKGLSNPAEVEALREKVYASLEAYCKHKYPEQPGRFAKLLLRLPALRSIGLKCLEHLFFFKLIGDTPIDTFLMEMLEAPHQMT
human RAR-related Orphan Receptor beta (RORb), RORB (gene 6096), sequence (Q92753 whole entry, looked up, the tested form may be a part): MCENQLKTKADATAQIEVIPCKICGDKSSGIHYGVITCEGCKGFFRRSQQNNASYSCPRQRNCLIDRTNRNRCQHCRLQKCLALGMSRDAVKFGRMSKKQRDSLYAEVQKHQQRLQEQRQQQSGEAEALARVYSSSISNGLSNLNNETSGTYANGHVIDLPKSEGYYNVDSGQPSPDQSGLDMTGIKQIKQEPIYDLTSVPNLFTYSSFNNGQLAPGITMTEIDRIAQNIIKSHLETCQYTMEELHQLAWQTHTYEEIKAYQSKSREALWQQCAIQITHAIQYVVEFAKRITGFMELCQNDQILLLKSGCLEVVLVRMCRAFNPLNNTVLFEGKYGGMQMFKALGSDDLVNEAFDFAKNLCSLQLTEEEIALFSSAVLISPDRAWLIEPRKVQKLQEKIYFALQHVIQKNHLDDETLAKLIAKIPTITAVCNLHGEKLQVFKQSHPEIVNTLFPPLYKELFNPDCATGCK

For orientation: AC50 means the midpoint of the concentration-response curve, whichever way the signal moves. In the case of `C=CCc1cc(S(=O)(=O)c2ccc(O)c(CC=C)c2)ccc1O`, the molecule was called inactive in assay [1], in [2], in assay [7], in [8] and in [13]. Also, the AC50 in assay [3] is 7.04 µM (active); in assay [4], 32 µM (active); in assay [5], 32 µM (active); in assay [6], 27.1 µM (active); in assay [9], 29.3 µM (active); in assay [10], 25.8 µM (active). In addition, the AC50 in [11] was 9.21 µM (active); in assay [12], 3.16 µM (active).
Turning to `COc1cc2c(c(OC)c1OC)-c1ccc(OC)c(=O)cc1[C@@H](NC(C)=O)CC2`, the molecule was called inactive in assay [1], in assay [2], in assay [3], in assay [14], in [4] and in assay [9]. In addition, the molecule was classed as inactive in assay [11], in [12] and in [13]. The half-maximal activity concentration (AC50) in [5] was 0.404 µM (active); in assay [6], 0.148 µM (active); in assay [10] it was 0.148 µM (active).
As for `CCn1nc(C)c2c1C(=O)NCC(c1ccc(O)cc1)=N2`, the molecule was called inactive in [1], in [2], in assay [3], in [4], in assay [5] and in assay [6]. The outcome in assay [7], in [8], in assay [9] and in [12] was inactive. Moreover, the results for the AC50 in assay [15], in assay [10] and in [11] were 2.9 µM (active), 20 µM (active) and 8.02 µM (active), respectively.
As for `O=C(O)[C@H](O)[C@@H](O)C(=O)O`, the call in [1], in assay [2], in assay [3], in assay [4], in assay [5] and in assay [6] was inactive. Also, the call in [8], in assay [9], in assay [10], in assay [11], in assay [16] and in assay [17] was inactive. The molecule was called inactive in assay [13].
With `CCCCCCOC(=O)CC(CC(=O)OCCCCCC)(OC(=O)CCC)C(=O)OCCCCCC`, the call in [1], in [2], in [3], in [4], in [18] and in assay [5] was inactive. For the same molecule, the result in [6], in assay [9], in assay [10], in [11], in assay [12] and in assay [16] was inactive. The call in assay [17] and in [13] was inactive.

(Values after PubChem BioAssay (EPA / NIEHS).)
